Calb FLC: C. albicans growth modulation with fluconazole. 300,000 compounds, 0.57% hits. AID 1979. growth inhibition, % (test concentration not listed). C. albicans CaCi-2 (fluconazole-resistant clinical isolate) + fluconazole, Alamar Blue growth, 48 h;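 active = growth inhibition above about 58% in most replicates, limit read from the data, passing the limit was not always enough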;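 note: all wells also contain fluconazole at 8 µg/ml as a sub-toxic cotreatment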
M18AAP inhibitor: PfM18AAP enzyme inhibition | recombinant PfM18AAP, H-Glu-NHMec fluorogenic cleavage | 290,000 compounds, 1.2% hits | inhibition, % at 7.35 µM | AID 1822;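 active = inhibition above the campaign mean inhibition over all tested compounds plus 3 SD, cut at about 28% in these data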
Fh CTSL1 inh: cathepsin L1 inhibition, PFM18AAP counter-screen. recombinant F. hepatica cathepsin L1, Z-Leu-Arg-MCA fluorescence. inhibition, % at 5.96 µM. 300,000 compounds, 0.49% hits;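 active = inhibition above the mean of all tested compounds plus 3 SD, set per screening campaign, cut at about 17% in these data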
Rin1 Abl inh: inhibitors of human Rin1-Abl protein interaction; P00519+Q13671; TR-FRET Rin1/Abl binding, biochemical; inhibition, % at 7.35 µM; 360,000 compounds, 0.4% hits; AID 588664; in the data active = inhibition above about 5%, passing the limit was not always enough
Rin1 Abl conf: confirmation of inhibitors of human Rin1-Abl interaction; 1,300 compounds, 49% hits; TR-FRET Rin1-Abl binding, purified proteins; AID 602124; inhibition, % at 7.35 µM; shares compounds with Rin1 Abl inh
GFP quencher: GFP fluorescence interference artifact; shares compounds with Rin1 Abl inh; inhibitors/quenchers counterscreen; inhibition, % at 6.75 µM; 1,300 compounds, 8.5% hits;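 note: ABL1-eGFP fusion protein alone without its partner RIN1-SBP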
GFP quench dose: counter-screen for Rin1-Abl inhibitors: GFP quenchers, dose response; shares compounds with Rin1 Abl inh; GFP fluorescence interference/quenching counterscreen; IC50, µM; 230 tested, under 10 active; call rule not given here;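 note: ABL1-eGFP fusion protein alone without its RIN1 binding partner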
A number is an active result; 0 = inactive; - = not tested or not shown. Only some compounds are listed: those with a hit (about 2.1% of all), similar ones and a draw of the others. Cut-off read from the data, not from the text of the source, unless noted: active = inhibition above about 6.5%; inactive = the rest.

SMILES	Calb FLC	M18AAP inhibitor	Fh CTSL1 inh	Rin1 Abl inh	Rin1 Abl conf	GFP quencher	others
O=C(Nc1cccc(Cl)c1)c1ccc(=O)[nH]n1	0	0	0	0	-	-
CC(C)(C)c1ccc(-c2cnco2)cc1	0	0	0	0	-	-
COc1cc(/C=N/Nc2ncc(C(F)(F)F)cc2Cl)cc(OC)c1OC	0	0	0	0	-	-
Cc1ccc(S(=O)(=O)N(CC(=O)NCc2ccccc2Cl)C(=O)N2CCN(C)CC2)cc1	0	-	0	0	-	-
NC(=O)C1CCN(CC(=O)Nc2ccccc2Sc2ccccc2)CC1	0	0	0	7.3	11.2	0
COc1ccccc1NC(=O)CNC(=O)CC12CC3CC(CC(C3)C1)C2	-	-	-	0	-	-
CC(=O)NS(=O)(=O)c1ccc(NS(=O)(=O)c2ccc(F)cc2)cc1	0	0	0	5.8	0	0
CCc1ccc(CN2CCC(Oc3ccc(C(=O)N4CCCCC4)cc3)CC2)cc1	0	0	-	10.1	0	0
NC(=O)c1nsc(C(=O)N(c2ccc3c(c2)OCCO3)C(C(=O)NCC2CCCO2)c2ccc(F)cc2)c1N (centres undefined)	0	0	0	11	11	0
Cc1cc(C)n2nc(SCc3nnc(SCc4ccccc4C)s3)nc2n1	0	0	0	0	-	-
CCCOc1ccc(/C=N\NC(=O)CCc2n[nH]c(=O)[nH]c2=O)cc1OC	0	0	0	7.8	8.8	0
Cc1c(-c2cccc(Cl)c2)nc2ccccc2c1C(=O)NC1CC1	0	0	-	0	-	-
CC1NC(=O)NC1CCCCC(=O)O (centres undefined)	0	0	0	8.1	9.0	0
O=C1/C(=C/c2cccs2)SC(=S)N1CC(=O)N1CCCCC1CCO (centres undefined)	0	0	0	0	-	-
COc1ccc(/C=N/N2C(=O)CN(C(=O)c3ccccc3)C2c2ccc(OC)cc2)cc1 (centres undefined)	0	0	0	5.8	0	0
C/C(=N\Nc1ccc([N+](=O)[O-])cc1)c1ccc(N2CCOCC2)cc1	0	0	0	0	-	-
COc1ccccc1C(=O)N=C1NC(=O)CC2C(=O)NCCN12 (centres undefined)	0	0	0	8.8	0	0
CCN(CC)C(=O)CSc1nc2cc3c(cc2c(=O)n1Cc1ccc2c(c1)OCO2)OCO3	0	0	0	0	-	-
CC(C)(C)c1cc(C(=O)CCN2CCOCC2)cc(C(C)(C)C)c1O	0	0	0	0	-	-
COc1cc(C(=O)Nc2ccc(S(=O)(=O)N3CCOCC3)cc2)c([N+](=O)[O-])cc1OC	0	0	0	11	0	0
Cc1ccc(CNc2ccc3c(c2)ncn3C)cc1	0	0	0	0	-	-
CCCn1c(N)c(C(=O)COC(=O)CNC(=O)c2ccc(C)c(C)c2)c(=O)n(C)c1=O	-	-	-	9.4	0	0
CCOC(=O)C1CCN(C(=O)c2cc(S(=O)(=O)N3CCc4ccccc43)ccc2OC)CC1	0	-	0	0	-	-
COC(=O)COc1cccc(NC(=O)COc2ccccc2)c1	0	0	0	7.5	0	0
COc1ccc(C2C(C(=O)N3CCN(c4ccccn4)CC3)CCC(=O)N2c2ccc(OC)cc2)cc1 (centres undefined)	0	0	0	7.5	0	0
SMILES	Calb FLC	M18AAP inhibitor	Fh CTSL1 inh	Rin1 Abl inh	Rin1 Abl conf	GFP quencher	others
COC(C(=O)C(O)C(C)O)C1Cc2cc3cc(OC4CC(OC5CC(O)C(O)C(C)O5)C(O)C(C)O4)c(C)c(O)c3c(O)c2C(=O)C1OC1CC(OC2CC(OC3CC(O)C(OC)C(C)O3)C(O)C(C)O2)C(O)C(C)O1 (centres undefined)	-	-	-	13.0	0	0
COc1ccc(C2=NOC(C)(c3nnc(-c4ccncc4)o3)C2)cc1 (centres undefined)	0	-	0	12.2	0	0
OCCN1CCN(c2ncnc3c2sc2nc(N4CCOCC4)c4c(c23)CCC4)CC1	0	0	0	15	23	0	GFP quench dose=0
CCOCCCNC(=O)c1cc(-c2cccnc2)nc2ccc(S(=O)(=O)N3CCC(C)CC3)cc12	0	0	0	0	-	-
Cc1ccc(NC(=O)CN2C(=O)C3C4C=CC(C4)C3C2=O)cc1 (centres undefined)	0	0	0	6.3	0	0
Cc1cccc(NC(=O)C(c2ccccc2Cl)N2CCOCC2)c1 (centres undefined)	0	0	0	8.2	0	0
Cc1ccc(S(=O)(=O)N2CCN(C(=O)Cn3cnc4c3c(=O)n(C)c(=O)n4C)CC2)cc1C	-	-	-	17.2	19.1	0	GFP quench dose=0
Cc1[nH][nH]c(=O)c1C(c1ccc(F)cc1)c1c(C)[nH][nH]c1=O	0	0	0	0	-	-
COc1ccc(S(=O)(=O)N2CCOCC2)cc1NC(=O)CSc1nnnn1C1CC1	-	-	-	0	-	-
O=c1nccc(N/N=C/c2ccccc2)[nH]1	0	0	-	8.8	19.9	0	GFP quench dose=0
CCc1nc2ccc(C(=O)NCCN3CCOCC3)cn2c1N(CCC(C)C)CCN(C)C	-	-	-	0	-	-
O=C(c1cccs1)N1C[C@@H](O)[C@H](n2cc(-c3ccc(F)cc3)nn2)C[C@@H]1c1ccccc1	-	-	-	0	-	-
CN(C)c1ccc(/C=C(/C(=O)c2ccc(Cl)cc2Cl)n2cncn2)cc1	0	0	0	0	-	-
Cc1ccc(N(C(=O)c2snc(C(N)=O)c2N)C(C(=O)NCC2CCCO2)c2ccc3ncccc3c2)cc1 (centres undefined)	0	0	-	0	-	-
CNC(=O)COC(=O)c1ccc(-c2nc3ccccc3s2)s1	0	0	0	0	-	-
COc1ccc(NC(=O)CSc2nc(N)cc(=O)[nH]2)cc1S(=O)(=O)N1CCCCC1	-	-	-	11	7.7	0
O=C(CNC(=O)c1ccc(Br)cc1)NCC(=O)OCC(=O)c1ccc(F)cc1	0	0	-	0	-	-
CCOc1ccc(C(C(=O)NCC2CCCO2)N(C(=O)c2snc(C(N)=O)c2N)c2ccccc2F)cc1 (centres undefined)	0	0	0	8.5	11.0	0
COc1ccc(NC(=O)Cn2cnc3sc(C)c(S(=O)(=O)N4CCOCC4)c3c2=O)c(OC)c1	0	0	0	0	-	-
CN1CCCN(c2cc(-c3ccc4ccccc4c3)nc3ccnn23)CC1	-	-	-	12.6	12.3	11.6
CCOC(=O)/C(=C\c1ccc(C)cc1)NC(=O)c1ccccc1	0	0	0	0	-	-
CCC(c1nc2ccccc2c(=O)n1CCCn1ccnc1)N1C(=O)c2ccccc2C1=O (centres undefined)	0	0	0	15	21	0	GFP quench dose=0
O=C(C1CCCO1)N1CCN(C(=S)Nc2ccc(Br)cc2)CC1 (centres undefined)	0	0	0	0	-	-
CCN(CC)C(=O)CSc1nc(Cc2ccccc2)nc2ccccc12	0	0	-	24.3	21.4	0	GFP quench dose=0
CC1=NN(c2ccc(Cl)cc2)C(=O)C1	0	0	0	14.3	0	0
Cc1nc(NS(=O)(=O)c2ccccc2C)c2c3c(sc2n1)CCC3	0	0	0	-	-	-
O=C(NC1CCN(Cc2ccccc2)CC1)c1ccc2c(c1)[nH]c(=O)n2Cc1ccc(F)cc1	0	0	0	10.2	12.6	0
